Measured values published in the supplement of paper PMC10849652.
About 7,900 targets were measured; listed, in parts, are those with a hit and a random draw of the rest. About 0.6% of all pairs of compound and target were hits. Values without a mark were called inactive.

Assays:
Experiment in all cases: log2 fold change, soluble protein after heating vs DMSO (PISA); higher = thermal stabilisation; K562 cells, 10 uM, 30 min; active = over 0.2 and 3.5 SD of the protein, either way, in both replicates (recomputed)
saracatinib = compound: CN1CCN(CCOc2cc(OC3CCOCC3)c3c(Nc4c(Cl)ccc5c4OCO5)ncnc3c2)CC1 [saracatinib]
How it was run: (§1)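 K562 cells at 2×10^6 cells/mL were treated with 10 μM compound for 30 min. Aliquots were heated for 3 min across 48°C-58°C, pooled, and extracted in PBS with 0.5% NP-40 at 4°C; soluble protein was the supernatant after 21,000xg for 90 min. Soluble protein was quantified by TMTpro 16plex LC-MS/MS with channel sums equalised, and reported as log2 fold change in thermal stability against DMSO controls, with values from duplicates.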

sotrastaurin = compound: CN1CCN(c2nc(C3=C(c4c[nH]c5ccccc45)C(=O)NC3=O)c3ccccc3n2)CC1 [sotrastaurin]
How it was run: as §1

alvocidib = compound: CN1CC[C@H](c2c(O)cc(O)c3c(=O)cc(-c4ccccc4Cl)oc23)[C@H](O)C1 [alvocidib]
How it was run: as §1

Tubastatin A = compound: CN1CCc2c(c3ccccc3n2Cc2ccc(C(=O)NO)cc2)C1 [Tubastatin A]
How it was run: as §1

[1] = compound: CNC(=O)C1=CC=CC=C1NC2=NC(=NC=C2Cl)NC3=C(C=C(C=C3)N4CCOCC4)OC
How it was run: as §1

defactinib = compound: CNC(=O)c1ccc(Nc2ncc(C(F)(F)F)c(NCc3nccnc3N(C)S(C)(=O)=O)n2)cc1 [defactinib]
How it was run: as §1

rucaparib = compound: CNCc1ccc(-c2[nH]c3cc(F)cc4c3c2CCNC4=O)cc1 [rucaparib]
How it was run: as §1

[2] = compound: CNc1nc(-c2ccc3c(N)n[nH]c3c2)cc(N2C[C@@H](C(=O)NC3CCCCC3)CC[C@H]2C)n1
How it was run: as §1

encorafenib = compound: COC(=O)N[C@@H](C)CNc1nccc(-c2cn(C(C)C)nc2-c2cc(Cl)cc(NS(C)(=O)=O)c2F)n1 [encorafenib]
How it was run: as §1

[3] = compound: COC(=O)[C@H](CCSC)NC(=O)C1=C(C=C(C=C1)NC[C@H](CS)N)C2=CC=CC=C2
How it was run: as §1

[4] = compound: COC1=CC=C(C=C1)CN2C=CC3=C2C=C(C=C3)C(=O)NO
How it was run: as §1

filanesib = compound: CON(C)C(=O)N1N=C(c2cc(F)ccc2F)S[C@@]1(CCCN)c1ccccc1 [filanesib]
How it was run: as §1

zotarolimus = compound: CO[C@H]1C[C@@H]2CC[C@@H](C)[C@@](O)(O2)C(=O)C(=O)N2CCCC[C@H]2C(=O)O[C@H]([C@H](C)C[C@@H]2CC[C@H](n3cnnn3)[C@H](OC)C2)CC(=O)[C@H](C)/C=C(\C)[C@@H](O)[C@@H](OC)C(=O)[C@H](C)C[C@H](C)/C=C/C=C/C=C/1C [zotarolimus]
How it was run: as §1

idasanutlin = compound: COc1cc(C(=O)O)ccc1NC(=O)[C@@H]1N[C@@H](CC(C)(C)C)[C@](C#N)(c2ccc(Cl)cc2F)[C@H]1c1cccc(Cl)c1F [idasanutlin]
How it was run: as §1

alisertib = compound: COc1cc(Nc2ncc3c(n2)-c2ccc(Cl)cc2C(c2c(F)cccc2OC)=NC3)ccc1C(=O)O [alisertib]
How it was run: as §1

[5] = compound: COc1cc2nc(-c3cc(F)ccc3O)nc(N[C@@H]3CNC[C@H]3C(C)(C)O)c2cc1OC
How it was run: as §1

gefitinib = compound: COc1cc2ncnc(Nc3ccc(F)c(Cl)c3)c2cc1OCCCN1CCOCC1 [gefitinib]
How it was run: as §1

[6] = compound: COc1cccc2cc(-c3nc([C@H]4CC[C@H](C(=O)O)CC4)n4ncnc(N)c34)[nH]c12
How it was run: as §1

lapatinib = compound: CS(=O)(=O)CCNCc1ccc(-c2ccc3ncnc(Nc4ccc(OCc5cccc(F)c5)c(Cl)c4)c3c2)o1 [lapatinib]
How it was run: as §1

pictilisib = compound: CS(=O)(=O)N1CCN(Cc2cc3nc(-c4cccc5[nH]ncc45)nc(N4CCOCC4)c3s2)CC1 [pictilisib]
How it was run: as §1

Chain of UniProt Q07666 (Q07666 whole entry, looked up): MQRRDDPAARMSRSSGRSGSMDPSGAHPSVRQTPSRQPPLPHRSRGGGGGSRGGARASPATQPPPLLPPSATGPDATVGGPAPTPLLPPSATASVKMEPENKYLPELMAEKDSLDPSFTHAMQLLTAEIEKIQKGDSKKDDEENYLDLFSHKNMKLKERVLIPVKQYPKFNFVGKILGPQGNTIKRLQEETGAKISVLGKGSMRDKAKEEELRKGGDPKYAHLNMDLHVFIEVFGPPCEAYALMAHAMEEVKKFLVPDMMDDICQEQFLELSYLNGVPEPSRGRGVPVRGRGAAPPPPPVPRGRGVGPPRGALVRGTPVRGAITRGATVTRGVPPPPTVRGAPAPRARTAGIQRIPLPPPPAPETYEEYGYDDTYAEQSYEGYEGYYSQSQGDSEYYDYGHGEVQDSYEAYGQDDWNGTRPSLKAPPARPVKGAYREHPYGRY
Chain of UniProt P52294 (P52294 whole entry, looked up): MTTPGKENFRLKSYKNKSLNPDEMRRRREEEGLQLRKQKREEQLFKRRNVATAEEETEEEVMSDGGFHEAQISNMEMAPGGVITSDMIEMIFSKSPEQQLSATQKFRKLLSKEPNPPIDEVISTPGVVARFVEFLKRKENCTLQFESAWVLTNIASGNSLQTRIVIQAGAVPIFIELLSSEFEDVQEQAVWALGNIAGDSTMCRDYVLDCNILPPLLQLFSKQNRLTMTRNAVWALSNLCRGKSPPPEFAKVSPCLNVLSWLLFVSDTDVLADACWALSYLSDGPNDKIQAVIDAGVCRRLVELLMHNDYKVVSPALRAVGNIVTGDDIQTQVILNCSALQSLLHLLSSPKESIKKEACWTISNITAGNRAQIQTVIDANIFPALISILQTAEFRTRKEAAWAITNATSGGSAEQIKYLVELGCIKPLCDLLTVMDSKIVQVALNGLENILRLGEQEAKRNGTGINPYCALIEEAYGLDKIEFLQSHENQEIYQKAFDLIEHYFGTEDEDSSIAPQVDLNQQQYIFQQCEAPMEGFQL
Chain of UniProt P23368 (P23368 whole entry, looked up): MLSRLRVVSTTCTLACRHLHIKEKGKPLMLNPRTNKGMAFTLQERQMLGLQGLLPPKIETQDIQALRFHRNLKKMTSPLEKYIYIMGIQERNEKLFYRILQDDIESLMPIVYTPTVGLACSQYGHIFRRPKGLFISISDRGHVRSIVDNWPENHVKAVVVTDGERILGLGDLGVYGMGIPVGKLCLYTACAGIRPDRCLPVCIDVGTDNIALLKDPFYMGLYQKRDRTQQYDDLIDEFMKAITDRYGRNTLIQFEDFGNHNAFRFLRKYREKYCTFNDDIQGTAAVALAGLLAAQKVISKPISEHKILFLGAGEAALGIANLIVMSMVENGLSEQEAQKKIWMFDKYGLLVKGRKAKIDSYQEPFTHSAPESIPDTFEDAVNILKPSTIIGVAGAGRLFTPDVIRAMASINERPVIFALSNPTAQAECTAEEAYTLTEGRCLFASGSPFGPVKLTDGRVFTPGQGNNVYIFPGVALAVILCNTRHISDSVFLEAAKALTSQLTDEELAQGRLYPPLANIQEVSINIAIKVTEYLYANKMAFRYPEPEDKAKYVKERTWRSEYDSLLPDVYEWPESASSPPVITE
Chain of UniProt Q96P70 (Q96P70 whole entry, looked up): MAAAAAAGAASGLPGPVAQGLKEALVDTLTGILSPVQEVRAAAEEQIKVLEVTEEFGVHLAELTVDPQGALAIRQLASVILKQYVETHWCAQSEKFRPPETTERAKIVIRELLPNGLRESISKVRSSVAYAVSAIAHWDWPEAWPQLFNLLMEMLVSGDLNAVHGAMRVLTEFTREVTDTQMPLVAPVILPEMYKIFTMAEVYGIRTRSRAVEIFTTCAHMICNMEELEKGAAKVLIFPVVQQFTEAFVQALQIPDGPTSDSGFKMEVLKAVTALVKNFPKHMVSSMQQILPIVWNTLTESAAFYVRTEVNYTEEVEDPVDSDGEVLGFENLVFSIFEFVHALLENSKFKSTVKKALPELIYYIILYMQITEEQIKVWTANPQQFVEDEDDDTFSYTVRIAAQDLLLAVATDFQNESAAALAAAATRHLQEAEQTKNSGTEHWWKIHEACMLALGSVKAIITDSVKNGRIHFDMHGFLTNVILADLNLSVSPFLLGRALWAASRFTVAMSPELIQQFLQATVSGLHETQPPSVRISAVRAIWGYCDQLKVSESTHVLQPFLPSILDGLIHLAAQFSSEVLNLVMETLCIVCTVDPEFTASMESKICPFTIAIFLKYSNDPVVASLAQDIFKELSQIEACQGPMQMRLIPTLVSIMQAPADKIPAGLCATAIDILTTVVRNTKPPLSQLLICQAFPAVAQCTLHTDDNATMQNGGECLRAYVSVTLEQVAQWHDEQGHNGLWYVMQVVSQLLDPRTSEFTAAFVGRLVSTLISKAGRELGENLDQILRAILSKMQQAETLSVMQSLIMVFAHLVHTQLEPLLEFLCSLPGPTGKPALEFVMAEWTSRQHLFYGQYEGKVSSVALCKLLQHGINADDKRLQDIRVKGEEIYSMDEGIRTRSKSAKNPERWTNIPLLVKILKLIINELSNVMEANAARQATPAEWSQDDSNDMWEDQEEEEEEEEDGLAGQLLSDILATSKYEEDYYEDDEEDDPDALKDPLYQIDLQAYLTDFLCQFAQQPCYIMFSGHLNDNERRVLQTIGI
Chain of UniProt Q9Y6R4 (Q9Y6R4 whole entry, looked up): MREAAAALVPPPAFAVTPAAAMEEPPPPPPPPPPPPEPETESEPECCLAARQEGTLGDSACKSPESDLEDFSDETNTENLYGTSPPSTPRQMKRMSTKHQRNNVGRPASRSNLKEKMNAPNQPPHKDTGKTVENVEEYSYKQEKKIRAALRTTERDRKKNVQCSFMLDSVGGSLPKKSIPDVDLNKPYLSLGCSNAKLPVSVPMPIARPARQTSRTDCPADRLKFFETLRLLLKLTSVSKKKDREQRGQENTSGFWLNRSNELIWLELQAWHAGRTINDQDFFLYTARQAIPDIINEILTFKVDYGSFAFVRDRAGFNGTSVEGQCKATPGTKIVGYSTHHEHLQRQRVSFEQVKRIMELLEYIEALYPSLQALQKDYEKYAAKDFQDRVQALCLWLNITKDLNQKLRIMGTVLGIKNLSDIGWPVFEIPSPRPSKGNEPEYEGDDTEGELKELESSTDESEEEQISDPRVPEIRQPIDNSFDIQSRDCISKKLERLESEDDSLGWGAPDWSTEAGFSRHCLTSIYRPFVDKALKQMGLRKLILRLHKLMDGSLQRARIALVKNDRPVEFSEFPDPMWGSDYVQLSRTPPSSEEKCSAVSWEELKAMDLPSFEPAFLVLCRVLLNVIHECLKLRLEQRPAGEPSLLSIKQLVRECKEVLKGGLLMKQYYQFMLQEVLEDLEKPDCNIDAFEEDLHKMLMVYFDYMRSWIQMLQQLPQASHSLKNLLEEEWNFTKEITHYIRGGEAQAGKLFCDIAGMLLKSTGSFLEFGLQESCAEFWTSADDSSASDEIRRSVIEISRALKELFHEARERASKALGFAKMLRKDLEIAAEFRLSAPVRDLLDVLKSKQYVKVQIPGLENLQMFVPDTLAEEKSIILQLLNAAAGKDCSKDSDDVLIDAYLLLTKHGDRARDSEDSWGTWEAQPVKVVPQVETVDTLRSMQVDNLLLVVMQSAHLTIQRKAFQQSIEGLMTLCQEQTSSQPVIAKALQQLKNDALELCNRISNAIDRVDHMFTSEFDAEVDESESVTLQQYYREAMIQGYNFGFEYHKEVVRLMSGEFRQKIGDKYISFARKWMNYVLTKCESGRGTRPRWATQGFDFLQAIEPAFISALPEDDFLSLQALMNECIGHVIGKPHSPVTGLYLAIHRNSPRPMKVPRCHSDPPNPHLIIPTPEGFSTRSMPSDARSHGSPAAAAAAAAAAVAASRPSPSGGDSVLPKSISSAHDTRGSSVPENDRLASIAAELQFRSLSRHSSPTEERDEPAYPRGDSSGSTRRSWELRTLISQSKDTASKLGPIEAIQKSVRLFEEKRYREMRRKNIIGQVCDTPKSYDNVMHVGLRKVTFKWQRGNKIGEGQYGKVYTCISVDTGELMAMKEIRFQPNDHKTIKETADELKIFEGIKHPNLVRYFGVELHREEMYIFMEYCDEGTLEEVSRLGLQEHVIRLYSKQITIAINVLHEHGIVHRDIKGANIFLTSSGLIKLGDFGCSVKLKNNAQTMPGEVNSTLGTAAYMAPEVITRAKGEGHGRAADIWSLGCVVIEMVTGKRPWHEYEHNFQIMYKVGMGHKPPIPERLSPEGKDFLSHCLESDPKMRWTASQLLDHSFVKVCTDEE
Chain of UniProt Q6P9B6 (Q6P9B6 whole entry, looked up): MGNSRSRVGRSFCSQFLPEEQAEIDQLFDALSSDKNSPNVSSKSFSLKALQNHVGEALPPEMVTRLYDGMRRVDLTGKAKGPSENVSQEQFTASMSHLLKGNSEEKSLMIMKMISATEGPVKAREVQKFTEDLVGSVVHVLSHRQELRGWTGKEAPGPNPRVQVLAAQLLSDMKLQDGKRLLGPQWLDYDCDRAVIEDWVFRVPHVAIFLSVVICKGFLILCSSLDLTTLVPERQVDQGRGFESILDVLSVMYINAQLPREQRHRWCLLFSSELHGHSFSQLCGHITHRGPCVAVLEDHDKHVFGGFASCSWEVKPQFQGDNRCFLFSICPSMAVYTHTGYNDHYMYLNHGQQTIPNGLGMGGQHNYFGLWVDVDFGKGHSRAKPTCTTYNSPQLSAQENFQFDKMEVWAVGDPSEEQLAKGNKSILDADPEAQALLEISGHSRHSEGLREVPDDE
Chain of UniProt P22692 (P22692 whole entry, looked up): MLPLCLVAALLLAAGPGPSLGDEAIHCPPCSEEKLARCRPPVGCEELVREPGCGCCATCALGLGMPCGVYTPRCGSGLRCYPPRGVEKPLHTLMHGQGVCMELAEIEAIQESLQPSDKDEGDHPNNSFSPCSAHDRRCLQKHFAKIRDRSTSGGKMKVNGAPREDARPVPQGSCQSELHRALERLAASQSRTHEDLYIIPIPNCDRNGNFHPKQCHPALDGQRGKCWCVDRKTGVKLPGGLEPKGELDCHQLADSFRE

| Target | log2 fold change (saracatinib) | log2 fold change (sotrastaurin) | log2 fold change (alvocidib) | log2 fold change (Tubastatin A) | log2 fold change [1] | log2 fold change (defactinib) | log2 fold change (rucaparib) | log2 fold change [2] | log2 fold change (encorafenib) | log2 fold change [3] | log2 fold change [4] | log2 fold change (filanesib) | log2 fold change (zotarolimus) | log2 fold change (idasanutlin) | log2 fold change (alisertib) | log2 fold change [5] | log2 fold change (gefitinib) | log2 fold change [6] | log2 fold change (lapatinib) | log2 fold change (pictilisib) |
| --- | --- | --- | --- | --- | --- | --- | --- | --- | --- | --- | --- | --- | --- | --- | --- | --- | --- | --- | --- | --- |
| LRRFIP1 (UniProt Q32MZ4) | 0.017 | 0.047 | 0.014 | -0.005 | -0.009 | -0.01 | -0.01 | -0.034 | -0.019 | 0.022 | -0.014 | 0.022 | -0.034 | 0.019 | -0.031 | 0.023 | -0.007 | 0.025 | -0.012 | -0.027 |
| KHDRBS1 (UniProt Q07666) | 0.025 | 0.018 | 0.027 | -0.006 | 0 | 0.042 | 0.248 (active) | -0.009 | -0.009 | -0.05 | 0.06 | 0.041 | -0.012 | 0.002 | 0.014 | 0.129 | 0.026 | 0.008 | -0.072 | -0.072 |
| MAP4 (UniProt E7EVA0) | 0.03 | -0.015 | 0.127 | 0.041 | -0.059 | 0.099 | 0.209 | 0.043 | 0.017 | 0.032 | -0.027 | 0.216 | -0.1 | 0.023 | -0.094 | -0.134 | 0.109 | -0.024 | 0.186 | 0.019 |
| ME2 (UniProt P23368) | 0.061 | 0.014 | 0.022 | 0.026 | 0.151 | -0.037 | -0.011 | -0.11 | 0.015 | 0.034 | -0.037 | 0.012 | -0.052 | 0.196 | 0.002 | 0.076 | 0.023 | -0.046 | -0.003 | 0.056 |
| MAP3K4 isoform 2 (UniProt Q9Y6R4) | 0.077 | 0.034 | -0.093 | -0.038 | 0.153 | -0.008 | 0.006 | -0.002 | -0.023 | 0.029 | 0.004 | -0.037 | 0.003 | -0.023 | -0.043 | 0.03 | 0.034 | 0.086 | 0.024 | 0.11 |
| KPNA1 (UniProt P52294) | -0.014 | -0.174 | -0.019 | 0.021 | 0.006 | -0.064 | 0.151 | -0.078 | 0.197 | 0 | -0.115 | 0.072 | 0.065 | 0.019 | 0.078 | 0.083 | 0.011 | -0.042 | 0.01 | 0.094 |
| L2HGDH (UniProt Q9H9P8) | -0.009 | 0.091 | -0.039 | -0.002 | -0.017 | -0.011 | -0.005 | 0.012 | -0.022 | 0.049 | 0.096 | -0.121 | 0.07 | -0.037 | -0.019 | -0.034 | -0.01 | 0.041 | -0.069 | 0.115 |
| MIEF1 (UniProt L0R8F8) | -0.068 | -0.008 | 0.009 | 0.041 | 0.008 | -0.003 | 0.024 | -0.074 | 0.008 | 0.015 | 0.104 | -0.072 | 0.023 | -0.063 | -0.084 | -0.148 | -0.005 | 0 | 0.135 | 0.033 |
| LBR (UniProt Q14739) | 0.008 | 0.036 | -0.032 | -0.008 | -0.02 | -0.022 | 0.164 | 0.116 | 0.058 | -0.089 | -0.075 | -0.065 | -0.008 | -0.196 | -0.019 | 0.079 | 0.034 | 0 | -0.081 | -0.191 |
| MAP4 (UniProt P27816) | 0.017 | 0.019 | 0.042 | -0.029 | -0.014 | 0.016 | 0.009 | -0.029 | -0.001 | 0.031 | -0.002 | 0.022 | -0.029 | 0.028 | -0.034 | -0.027 | -0.019 | -0.003 | -0.002 | -0.078 |
| MCL1 (UniProt Q07820) | 0.011 | -0.114 | -0.056 | 0.268 | -0.022 | -0.015 | 0.029 | -0.063 | 0.004 | 0.047 | -0.092 | 0.029 | 0.093 | 0.145 | -0.12 | -0.442 (active) | -0.18 | 0.055 | -0.249 | -0.026 |
| LEMD2 (UniProt Q8NC56) | -0.048 | 0.004 | 0.061 | 0.014 | -0.058 | -0.126 | 0.11 | 0.041 | 0.023 | 0.013 | -0.051 | -0.211 | 0 | -0.008 | 0.044 | -0.271 | 0.061 | 0.047 | 0.133 | -0.007 |
| IPO9 (UniProt Q96P70) | 0.036 | -0.13 | -0.08 | -0.02 | 0.034 | -0.106 | -0.051 | -0.136 | 0.056 | 0 | 0.014 | -0.005 | 0.052 | -0.089 | -0.016 | -0.054 | 0.088 | 0.065 | 0.011 | 0.031 |
| IGFBP4 (UniProt P22692) | 0.004 | 0.114 | 0.063 | -0.034 | -0.044 | 0.036 | 0.007 | -0.019 | -0.034 | 0.014 | -0.075 | 0.012 | -0.31 | 0.392 (active) | 0.009 | -0.024 | -0.107 | 0.179 | -0.036 | -0.022 |
| MEAK7 (UniProt Q6P9B6) | 0.043 | -0.004 | -0.056 | 0.028 | -0.088 | -0.041 | 0.008 | 0.026 | 0.02 | 0.088 | -0.046 | -0.109 | -0.002 | -0.013 | -0.012 | -0.101 | -0.142 | -0.055 | 0.087 | -0.063 |
| IGF2R (UniProt P11717) | -0.015 | 0.004 | -0.008 | -0.004 | 0.061 | -0.01 | -0.027 | -0.008 | 0.045 | 0.005 | 0.041 | 0.007 | -0.014 | -0.012 | -0.058 | -0.065 | -0.003 | 0 | 0.015 | 0.002 |
